This passage reports Potency and activity change, negative = inhibition results from PubChem BioAssay (NCATS).

Results filed as inconclusive are left out. A call without a number means that no potency is given here. Values without a mark were called inactive. The source made the active and inactive calls. The call rests on the fitted dose curve; in most records, active means well fitted inhibition curve with a large enough effect; inconclusive means small, poorly fitted or top-dose-only effect; inactive means flat fitted curve, though single readings scatter.

Chain of Calcium and integrin-binding protein 1 (Homo sapiens) (Q99828 whole entry, looked up): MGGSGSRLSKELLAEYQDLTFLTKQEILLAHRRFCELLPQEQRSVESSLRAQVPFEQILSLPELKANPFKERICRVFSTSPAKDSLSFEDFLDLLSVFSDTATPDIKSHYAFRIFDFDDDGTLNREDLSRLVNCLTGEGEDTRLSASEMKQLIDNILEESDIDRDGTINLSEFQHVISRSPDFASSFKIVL

In this assay the target is Calcium and integrin-binding protein 1 (Homo sapiens) (UniProt Q99828). Description: Primary qHTS for Identification of Calcium Integrin Binding Protein 1 (CIB1) Competitor (AID 1508620).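 Further: GST tagged CIB1 binding a fluorescein labelled alphaIIb integrin peptide tracer; top concentration of the series differs between compounds.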 The settings on record: CIB1-GST / FITC-alphaIIb peptide fluorescence polarization; series mostly up to 114 µM. Summed up:
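Fluorescence polarization competition: CIB1-GST (1 uM final) preincubated with compound 15 min at room temperature, then FITC-labeled alphaIIb peptide (100 nM final) added for another 15 min. Polarization read at Ex 480/Em 540.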
On to `N#Cc1cnc2c(Cl)cc(NCc3cn(CCN4CCCCCC4)nn3)cc2c1Nc1ccc(F)c(Cl)c1`, for which the Potency entry is “inactive”. With `C=C(NC(=O)C(=C)NC(=O)c1csc(C2=NC3c4csc(n4)C4NC(=O)c5csc(n5)C(C(C)(O)C(C)O)NC(=O)C5CSC(=N5)/C(=C/C)NC(=O)C(C(C)O)NC(=O)c5csc(n5)C3(CC2)NC(=O)C(C)NC(=O)C(=C)NC(=O)C(C)NC(=O)C(C(C)CC)NC2C=Cc3c(C(C)O)cc(nc3C2O)C(=O)OC4C)n1)C(N)=O` (stereo not drawn), the Potency result is “inactive”. As to `COc1cc(/C=N\NC(=O)c2ccc3c(c2)OCO3)ccc1OCc1ccccc1`, the Potency entry is “inactive”. For the molecule `CC1(C)OC[C@H](NC(=O)Nc2ccc(Br)cc2Br)[C@H](c2ccccc2)O1`, the Potency entry is “inactive”.

On to `C=CC(=O)N1CCC[C@@H](n2nc(-c3cccc(C(=O)Nc4ccc(C(C)C)c(C)c4)c3)c3c(N)ncnc32)C1`, for which the Potency result was “inactive”. For the molecule `COc1cc2c(Nc3cc(F)c(Cl)c(Cl)c3)ncnc2cc1OCC1CCCN(C)CCC1`, the Potency result is “inactive”.

On to `Cc1ccc(O)cc1Nc1ccnc(Nc2cccc(C(N)=O)c2)n1`, for which the Potency result was “inactive”. With `Cn1ncc(Cl)c1-c1cc(C(=O)N[C@H](CN)Cc2ccc(F)c(F)c2)oc1Cl`, the Potency result is “inactive”. On the same count and under the same terms, in the case of `Cc1cn2cc(C(=O)N(C)CCO)cc(NC3CCOc4cccc(C)c43)c2n1` (stereo not drawn) it was “inactive”; in that of `CC(=O)O[C@H]1CC(C)(C)CC2[C@]13CO[C@@]21CCC2[C@@]4(C)CC[C@H](O[C@@H]5OC[C@H](O[C@@H]6O[C@H](CO)[C@@H](O)[C@H](O)[C@H]6O[C@@H]6OC[C@@H](O)[C@H](O)[C@H]6O)[C@H](O)[C@H]5O[C@@H]5O[C@H](CO)[C@@H](O)[C@H](O)[C@H]5O)[C@@](C)(CO)C4CC[C@@]2(C)[C@]1(C)C[C@H]3O` (stereo partly drawn), “inactive”; in that of `Cc1cc(C)cc(-c2cnc3cc(Cl)c(-c4cccc(O)c4)cc3c2OCCCN)c1`, “inactive”.

In the case of `CCC/C=C/C(=O)O[C@H]1CC(C)(C)CC2[C@@]13[C@H](O)C[C@]1(C)[C@@]2(CCC2[C@@]4(C)CC[C@H](O[C@@H]5O[C@H](C(=O)O)[C@@H](O)[C@H](O[C@@H]6O[C@H](CO)[C@H](O)[C@H](O)[C@H]6O[C@@H]6O[C@@H](C)[C@H](O)[C@@H](O)[C@H]6O[C@@H]6OC[C@](O)(CO)[C@H]6O)[C@H]5O[C@@H]5O[C@H](CO)[C@H](O)[C@H](O)[C@H]5O)C(C)(C)C4CC[C@]21C)O[C@H]3O` (stereo partly drawn), the activity change, negative = inhibition is 4.06% [at 12.4 µM].

Turning to `CCn1c(-c2nonc2N)nc2c(C#CCO)ncc(OCCCN)c21`, the Potency result is “inactive”. For the molecule `C=C1C(=O)O[C@H]2CC(=C)[C@H]3CC[C@@](C)(O)[C@@H]3CC12` (stereo partly drawn), the Potency result is “inactive”.

As for `Cn1c(=O)c(F)c(Nc2ccc(I)cc2F)c2c(=O)n(CC(O)CO)cnc21` (stereo not drawn), the Potency result is “inactive”. Same read-out and setting: next, `COc1c(C(C)C)c(O)c(O)c2c1C(OC)[C@H]1OC(=O)[C@@]23CCCC(C)(C)[C@H]13` (stereo partly drawn): “inactive”; `CC(C)(C)OC(=O)c1ncn2c1C(C)(C)Nc1ccccc1-2`: “inactive”. Still for that read-out and setting: in the case of `COc1ccc(-c2ccc3c(N4CCOCC4C)nc(N4CCOCC4C)nc3n2)cc1CO` (stereo not drawn) it was “inactive”; in that of `O=C(NS(=O)(=O)c1ccc(Br)s1)c1ccc(Cl)cc1Cl`, “inactive”; in that of `CCN(CCNC(=O)Nc1ccccc1Br)c1cccc(C)c1`, “inactive”.

On to `COC1CC(=O)C23C(=O)NC(Cc4c[nH]c5ccccc45)C2C(C)C2(C)OC2C3/C=C/CC(C)CC1O` (stereo not drawn), for which the Potency entry was “inactive”. On the same count and under the same terms, in the case of `Cn1cc(C2=C(c3coc4ccccc34)C(=O)NC2=O)c2cc(Br)ccc21` it was “inactive”; in that of `C=CC(=O)N1CCC(Oc2cc3c(Nc4ccc(Cl)c(Cl)c4F)ncnc3cc2OC)CC1`, “inactive”; in that of `C=C1C(=O)OC2/C=C(\CO)CC/C=C(\C=O)C(OC)C(OC(=O)C(C)CC)C12` (stereo not drawn), “inactive”.

Take `C#CC(=O)N(c1ccc(OC)cc1OC)C(C(=O)NCC(=O)OCC)c1cccs1` (stereo not drawn): the Potency entry was “inactive”. Still for that read-out and setting: in the case of `COc1ccc(S(=O)(=O)n2cnc3cc(C)c(C)cc32)cc1` it was “inactive”. Still for that read-out and setting: in the case of `Cc1ccc(S(=O)(=O)NCc2ccc(C(=O)NCCN(Cc3ccccc3)C(C)C)cc2)cc1` it was “inactive”. As for `COC(CCc1ccc(O)cc1)CC(=O)CCc1ccc(O)cc1` (stereo not drawn), the Potency entry was “inactive”. The same measure, in the same setting: in the case of `O=C(NC1CCC1)c1ccc(C#Cc2cccc(F)c2)nc1` it was “inactive”; in that of `Cc1nc(Nc2cnn(C3CCNCC3)c2)nc2c1N(C)C(=O)c1cc3ccccc3cc1N2C`, “inactive”; in that of `C=C(COC(=O)C(O)C(O)CN)C12OC1C1(C)C(=CC2=O)C(O)C(O)CC1C` (stereo not drawn), “inactive”. On to `O=C1C[C@]23C=CCN4CCC5c6cc7c(cc6N1[C@@]5(CC2)C43)OCO7` (stereo partly drawn), for which the Potency entry was “inactive”. On the same count and under the same terms, next, `COC1=CC(=O)C=C(C)C12Oc1c(Cl)c(OC)cc(OC)c1C2=O` (stereo not drawn): “inactive”; `CC(=O)O[C@@H]1C2=C(O)C(=O)[C@](C)(OC(C)=O)C(=O)C2=CO[C@@]12O[C@@H](C)CC[C@H]2OC(C)=O`: “inactive”; `CC(NCCCc1cccc(C(F)(F)F)c1)c1cccc2ccccc12` (stereo not drawn): “inactive”. On to `Cc1cc2c(cc1N1C(=O)c3cccc4c(CCCO)ccc(c34)C1=O)n(C)c(=O)n2C`, for which the Potency entry is “inactive”. For `COc1cc(C(C)=O)c(OC)c2c1OC(C)(C)C=C2`, the Potency result was “inactive”. On the same count and under the same terms, in the case of `CCCc1cc(C)[nH]c(=O)c1CNC(=O)c1cc(-c2ccnc(N3CCN(C)CC3)c2)cc2c1cnn2C(C)C` it was “inactive”.
